In PubChem BioAssay (Tox21):
Active and inactive are the calls of the source. Calls follow the shape of the dose curve; as a rule, active = well fitted curve in the direction sought with a large enough effect in the repeat runs; inconclusive = weak or mixed curves; inactive = flat fitted curve, though single readings scatter.

Test: qHTS assay to test for compound auto fluorescence at 535 nm (green) in HepG2 cells (AID 720675)
Conditions: green autofluorescence 485/535 nm, 1 h; series mostly up to 91.3 µM; fluorescence, % of fluorescein control: at the top concentration
Text: National Center for Advancing Translational Sciences [NCATS]
NIH Chemical Genomics Center [NCGC]
U.S. Environmental Protection Agency [EPA]
National Institutes of Environmental Health Sciences [NIEHS]
National Toxicology Program [NTP]
U.S. Food and Drug Administration [FDA]
Compound auto fluorescence often interferes with screening of the compound library against various biological targets and signaling pathways. Some of these compounds may have fluorophoric properties. Such properties may interfere with the assay outputs resulting in false positives and/or negatives. To decrease such complications and ensure the compound activities are relevant in terms of biological response, the Tox21 10K compound library was screened for auto fluorescence.
From the fluorophores used as reporter signals in our screening assays, the auto fluorescence equivalencies of compounds against three fluorophores have been evaluated: Triamterene, Fluorescein and Rose Bengal sodium for blue, green and red fluorescence, respectively. The fluorescence intensities were measured using Excitation/Emission wavelengths at 405/460nm, 485/535nm and 540/590nm for blue, green and red labels, respectively. This assay includes the green fluorescence data.
Tox21 Assay Protocol Summary:
2,000 HepG2 cells in 5 uL of culture medium (MEM containing 10% FBS) per well were dispensed into black wall/clear bottom 1536-well plates using a Multidrop Combi Dispenser (ThermoFisher Scientific, Waltham, MA). The assay plates were incubated overnight at 37 C to allow cell attachment to the well bottom, followed by the transfer of 23 nL compound or DMSO vehicle by a pintool work station (Kalypsys , San Diego, CA). After the assay plates were incubated for 1 hr at 37 C and 5% CO2, fluorescence intensities in the assay plates were measured by an Envision (PerkinElmer, Shelton, CT) plate reader using three labels for measuring blue, green and red fluorescence at […] 460, 535 and 590 nm respectively.
% is scaled to controls: 0 for no effect and ±100 for the full control effect.

Compound | fluorescence, % of fluorescein control | outcome
O=C(COCCOCCOCC(=O)Nc1c(I)cc(I)c(C(=O)O)c1I)Nc1c(I)cc(I)c(C(=O)O)c1I | -0.0357% [at 46 µM] (inactive) | –
CNC(=O)NC | 0.014% [at 95.7 µM] (inactive) | –
Cc1ccccc1OCC1CO1 (stereo not given) | -0.123% (inactive) | –
CC(C)COC(=O)CC(C(=O)OCC(C)C)S(=O)(=O)O (stereo not given) | -0.209% (inactive) | –
Cc1oc(=O)oc1CN1CCN(c2cc3c(cc2F)c(=O)c(C(=O)O)c2n3C(C)S2)CC1 (stereo not given) | -0.0515% [at 46 µM] (inactive) | –
CCCCCCCC[Si](OCC)(OCC)OCC | -0.0452% (inactive) | –
CC(C)COC(=O)CCCCC(=O)OCC(C)C | -0.0709% (inactive) | –
CC(=O)N(CC(O)CO)c1c(I)c(C(=O)NCC(O)CO)c(I)c(C(=O)NCC(O)CO)c1I (stereo not given) | -0.0727% [at 46 µM] (inactive) | –
CCC1Nc2cc(Cl)c(S(N)(=O)=O)cc2S(=O)(=O)N1 (stereo not given) | -0.186% [at 46 µM] (inactive) | –
CC(=O)OC(C)c1ccccc1 (stereo not given) | 0.0177% (inactive) | –
O=c1[nH]c(=O)c2[nH]c(=O)[nH]c2[nH]1 | – | inactive
COCC(=O)Nc1c(I)c(C(=O)NCC(O)CO)c(I)c(C(=O)N(C)CC(O)CO)c1I (stereo not given) | 0.0261% [at 18.6 µM] (inactive) | –
CN[C@@H]1[C@H](O)[C@H](NC)[C@H]2O[C@@]3(O)C(=O)C[C@@H](C)O[C@H]3O[C@@H]2[C@H]1O | -0.162% [at 18.6 µM] (inactive) | –
CC1CCC(C(C)(C)S)C(=O)C1 (stereo not given) | -0.0011% (inactive) | –
CCCCCCCCCCCCCCCC(=O)NCCO | -0.0128% [at 46 µM] (inactive) | –
F[Si-2](F)(F)(F)(F)F | – | inactive
CCNC(=O)/C=C/c1cccc(Br)c1 | -0.103% [at 46 µM] (inactive) | –
CCCCCCCCC(=O)OCC | 0.0608% (inactive) | –
CCCCCCCCCCCCCCCCI | -0.0199% [at 18.6 µM] (inactive) | –
CCCCCCCCCCCCCC(=O)OC | -0.0088% (inactive) | –

Compound | fluorescence, % of fluorescein control | outcome
CCCCCCCC/C=C\CCCCCCCC(=O)OC[C@@H](O)[C@H]1OC[C@H](O)[C@H]1O | – | inactive
COc1cccc2sc(N)nc12 | -0.253% (inactive) | –
CC(C)COC(=O)COc1ccc(Cl)cc1Cl | -0.0806% (inactive) | –
O=C1CC[C@H](C(=O)N2CCCCC2)N1 | -0.108% [at 46 µM] (inactive) | –
C=CCOCC(CO)(COCC=C)COCC=C | 0.0755% (inactive) | –
Cc1ccccc1C | -0.0044% [at 95.7 µM] (inactive) | –
CN(C1CCCCC1)S(=O)(=O)c1ccccc1N | -0.161% (inactive) | –
C[CH2][Ge]([Cl])([CH2]C)[CH2]C | 0.0614% [at 95.7 µM] (inactive) | –
O=C1c2ccccc2-c2ccccc21 | -0.125% [at 95.7 µM] (inactive) | –
CC(C)(C)NCCO | -0.0573% (inactive) | –
Cc1ccc(S(=O)(=O)NC(=O)NC2CCCCCCC2)cc1 | -0.112% [at 46 µM] (inactive) | –
Cc1ccccc1N1CCN(CCc2nnc3n2CCCC3)CC1 | -0.107% [at 46 µM] (inactive) | –
COc1cc2c(Nc3ccc(Br)cc3F)ncnc2cc1OCC1CCN(C)CC1 | 0.0626% [at 46 µM] (inactive) | –
CCCCCCCCCCCCC | -0.0929% (inactive) | –
CN[C@@H]1[C@@H](O)[C@@H](O[C@@H]2[C@H](O)[C@H](O[C@H]3OC(CN)=CC[C@H]3N)[C@@H](N)C[C@H]2N)OCC1(C)O (stereo not given in full) | -0.128% [at 46 µM] (inactive) | –
Cc1nc2ccccc2c(=O)o1 | 0.0739% (inactive) | –
NC(Cc1c[nH]c2ccccc12)C(=O)O (stereo not given) | 0.0166% [at 46 µM] (inactive) | –
C=C[C@@H](C)CCC=C(C)C | 0.0603% (inactive) | –
O=C(Oc1ccccc1C(=O)O)c1ccccc1O | -0.0129% [at 46 µM] (inactive) | –
CCCCOC(=O)C(=O)OCCCC | 0.0002% (inactive) | –
